The source of these data is PubChem BioAssay (NCI).

The structures appear in SMILES notation. About 83,000 compounds went through this panel and 20% of them were active in at least one assay; those are over-represented in the sample as a whole.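 Each cell line was grown in a 96-well plate and treated with one concentration of compound for 48 hours. Values below 10 were considered active.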 Unmarked numbers belong to inactive results. Active and inactive are the calls of the source.

Experiment in all cases: NCI-60 one-dose screen, 48 h (100 = growth as untreated, 0 = no growth, -100 = all killed)
Holding throughout (conditions): 10 µM unless noted

Assay [1] deals with SR leukemia.
The test system of assay [2] is RPMI-8226 leukemia.
The subject of assay [3] is OVCAR-8 ovarian.
Assay [4] deals with OVCAR-5 ovarian.
In assay [5] the test system is OVCAR-4 ovarian.
Assay [6] concerns SK-OV-3 ovarian.
In assay [7] the test system is IGROV1 ovarian.
The test system of assay [8] is OVCAR-3 ovarian.
The subject of assay [9] is HS 578T breast.
The subject of assay [10] is NCI/ADR-RES ovarian.
In assay [11] the test system is T-47D breast.
Assay [12] relates to BT-549 breast.
The subject of assay [13] is MDA-MB-435 melanoma.
Assay [14] has as its system SW-620 colon.
Assay [15] concerns MCF7 breast.
Assay [16] relates to HCT-116 colon.
Assay [17] concerns HCC-2998 colon.
For assay [18], the system named is KM12 colon.

Turning to `COc1cccc(/C=C2\COc3ccc(O)cc3C2=O)c1`, the growth was 5.49% (active) in [1]; -24.8% (active) in assay [2]; 80.7% in [3]; 101% in [4]; 95% in [5]; 114% in assay [6]. For the same compound, the growth in assay [7] was 84.4%; in assay [8] it was 78.4%; in assay [9], 91.1%; in [10] it was 89.9%; in assay [11] it was 47.5%; in assay [12], 78%. The growth in [13] was 52.8%; in [14], 18.1%; in [15], 4.96% (active); in assay [16] it was 32.8%; in assay [17], 115%; in [18], 43.7%.
Take `Cc1ccc(/C=C2\CN(C(=O)C(Cl)Cl)C/C(=C\c3ccc(C)cc3)C2=O)cc1`: the growth in assay [1] was 1.68% (active); in [2], -19.3% (active); in assay [3], 4.74% (active); in assay [4], -44.6% (active); in assay [5], 25%; in assay [6], 29%. The growth in [7] was -58.8% (active); in assay [8], -97.8% (active); in assay [9] it was 9.67% (active); in assay [10], 8.57% (active); in assay [11], -29% (active); in assay [12] it was -15.3% (active). The growth is -75.1% (active) in assay [13]; -66.6% (active) in assay [14]; -32.1% (active) in [15]; -84.6% (active) in assay [16]; -89.6% (active) in [17]; -65.8% (active) in assay [18].
Take `C(/C=C/c1ccccc1)=Nc1ccc(CCc2ccc(N=C/C=C/c3ccccc3)cc2)cc1`: the growth is 47.3% in assay [1]; 94.5% in assay [2]; 83.5% in assay [3]; 93.6% in assay [4]; 101% in [5]; 98.6% in assay [6]. For the same compound, the growth in assay [7] was 85.8%; in [8], 132%; in assay [9], 108%; in assay [10], 80.9%; in assay [11], 97.5%; in assay [12], 91.9%. In addition, the growth in assay [13] was 115%; in assay [14], 51.6%; in assay [15], 69.2%; in assay [16], 54.1%; in assay [17] it was 108%; in [18], 106%.
For `O=C(CCCCCCCCC(=O)N/N=C\c1cc(Cl)ccc1O)N/N=C\c1cc(Cl)ccc1O`, the growth in assay [1] was 14.1%; in assay [2] it was 31.9%; in assay [3], 25.9%; in [4], 62%; in [5], 23%; in assay [6], 41.1%. Further, the growth in assay [7] is 30.2%; in assay [8] it was 31.4%; in assay [9], 66.3%; in [10], 17.4%; in assay [11] it was 28.2%; in assay [12], 38.5%. For the same compound, the growth in assay [13] was 38.1%; in assay [14], 46.5%; in [15], 20%; in assay [16], 22.7%; in assay [17], 39%; in assay [18] it was 24.2%.
Turning to `Cc1ccc(-c2cc(C(=O)N3N=C(c4ccc(N)cc4)CC3c3ccc(Cl)cc3)c3ccccc3n2)cc1` (stereo not given), the growth in assay [1] was 11.2%; in assay [2], 19.9%; in [3], 25.7%; in assay [4] it was 75.2%; in [5], 69%; in assay [6], 34.2%. Also, the growth in assay [7] was 47.4%; in assay [8], 14.6%; in assay [9] it was 6.64% (active); in assay [10] it was 21.7%; in [11], 35.9%; in assay [12] it was 30.8%. For the same compound, the growth in assay [13] was -61.7% (active); in assay [14] it was 33.8%; in assay [15], 17.8%; in assay [16] it was 11.8%; in assay [17] it was 37.9%; in [18], 27.9%.
Consider `O=C1Nc2ccccc2/C1=C/c1cn(C[C@@H](O)Cn2c3ccccc3c(=O)c3ccccc32)c2ccccc12`, for which the growth in assay [1] is 66.3%; in assay [2], 67.1%; in assay [3] it was 68.5%; in assay [4] it was 86.7%; in [5], 88%; in assay [6], 73.3%. The growth in assay [7] was 53.7%; in assay [8] it was 73.5%; in [9] it was 62.8%; in assay [10], 85.4%; in assay [11] it was 62.7%; in [12], 73.3%. Further, the growth in [13] was 85.1%; in assay [14], 78.7%; in assay [15], 45.9%; in assay [16], 57.7%; in [17], 76.1%; in [18] it was 68.2%.
On to `CC[C@H](CC[C@@H](C)[C@H]1CC[C@H]2[C@@H]3CC[C@@H]4CC(=O)/C(=C\c5ccncc5)C[C@]4(C)[C@H]3CC[C@]12C)C(C)C`, for which the growth in assay [1] is 87.5%; in assay [2], 92.2%; in assay [3], 100%; in [4], 104%; in [5], 110%; in assay [6] it was 99.7%. In addition, the growth was 104% in assay [7]; 106% in assay [8]; 98.8% in assay [9]; 104% in assay [10]; 100% in assay [11]; 95.2% in assay [12]. Besides, the growth is 101% in [13]; 102% in [14]; 95.7% in [15]; 103% in assay [16]; 104% in assay [17]; 102% in assay [18].
For the compound `O=C1Nc2ccccc2C2c3cccn3-c3ccccc3N12` (stereo not given), the growth in assay [1] was 49.5%; in [2], 82.6%; in assay [3] it was 86.9%; in [4] it was 96.6%; in [5], 84.2%; in [6] it was 84.6%. In addition, the growth in assay [7] was 74.1%; in assay [8] it was 74.1%; in assay [9], 78.3%; in [10] it was 42.7%; in [11] it was 76%; in [12], 82.7%. Further, the growth is 7.5% (active) in [13]; 49.6% in assay [14]; 60.1% in assay [15]; 78.2% in assay [16]; 77.2% in assay [17]; 62.3% in assay [18].
On to `CS(=O)(=O)Nc1cncc(-c2ccc3ncnc(Nc4ccc(F)c(Cl)c4)c3c2)c1`, for which the growth in assay [1] is 23.3%; in [2], 15.7%; in assay [3], 47.1%; in [4] it was 33.3%; in [5], 63.4%; in assay [6], -0.027% (active). Besides, the growth in assay [7] is -17.2% (active); in assay [8], 22.1%; in assay [9], 3.01% (active); in [10] it was 84%; in [11] it was -9.57% (active); in assay [12], 32.4%. Further, the growth in [13] was 49%; in assay [14] it was 43.1%; in assay [15] it was 13.1%; in assay [16], 19.6%; in [17], 66%; in assay [18], 59.4%.
Take `O=C1CCC(C(=O)NN(c2ccccc2)c2ccccc2)N1` (stereo not given): the growth was 19.7% in assay [1]; 17.8% in [2]; 103% in assay [3]; 99.2% in assay [4]; 103% in assay [5]; 96.6% in assay [6]. In addition, the growth is 105% in assay [7]; 95.4% in assay [8]; 95.8% in assay [9]; 111% in assay [10]; 103% in assay [11]; 30.2% in assay [12]. Further, the growth is 93.8% in assay [13]; 100% in assay [14]; 98% in [15]; 15.5% in [16]; 110% in assay [17]; 87.3% in [18].
For the compound `C=C(c1ccc(C(=O)O)cn1)c1cc2c(cc1C)C(C)(C)CCC2(C)C`, the growth is 82.7% in [1]; 66.5% in assay [2]; 83.7% in assay [3]; 121% in assay [4]; 85.2% in [5]; 75.5% in assay [6]. Moreover, the growth was 98.9% in assay [7]; 87.6% in [8]; 69.5% in assay [9]; 83.6% in assay [10]; 81.5% in [11]; 86.4% in [12]. Besides, the growth in [13] was 92.6%; in assay [14] it was 117%; in [15] it was 65.6%; in [16], 82.3%; in assay [17], 126%; in assay [18], 86.1%.
Consider `COc1cc(-c2nc(SCCC(C)C)nc(N3CCOCC3)c2C#N)cc(OC)c1OC`, for which the growth in [1] was -10.1% (active); in assay [2], 90.3%; in assay [3], 43.1%; in [4], 102%; in [5], -25.2% (active); in [6], 88.6%. Further, the growth in assay [7] was 79.6%; in assay [8], -33.3% (active); in assay [9] it was 76.7%; in assay [10], 79%; in [11], 13.9%; in assay [12], 79.9%. The growth was 85.6% in assay [13]; 27.7% in assay [14]; 58.9% in [15]; 5.13% (active) in assay [16]; 91.7% in assay [17]; 38% in [18].
Consider `Cn1cccc1/C=C1\C(=O)Nc2ccccc21`, for which the growth was 72.8% in assay [1]; 103% in assay [2]; 107% in assay [3]; 87.2% in [4]; 48% in assay [5]; 94.4% in assay [6]. Besides, the growth in assay [7] is 76.3%; in assay [8], 74.7%; in assay [9] it was 101%; in [10] it was 93.2%; in [11], 18.2%; in assay [12], 89.6%. Further, the growth in [13] is 103%; in assay [14], 99.5%; in assay [15], 12.3%; in assay [16], 102%; in assay [17], 48.8%; in [18], 21.8%.
With `CN(C)c1ccc(/C=C/C(=O)c2ccc(Nc3nc(Nc4ccc(F)cc4)nc(Nc4ccc(Cl)cc4)n3)cc2)cc1`, the growth in assay [1] was 4.77% (active); in assay [2] it was 30.5%; in assay [3], 48.8%; in assay [4], 74.2%; in assay [5] it was 76.5%; in assay [6], 108%. The growth in [7] was 72.4%; in assay [8], 89.2%; in [9], 77.2%; in assay [10], 66.4%; in assay [11], 50.4%; in [12] it was 75.7%. For the same compound, the growth in assay [13] was 56.2%; in assay [14], 92.3%; in assay [15], 56.7%; in [16] it was 58.7%; in [17] it was 111%; in assay [18] it was 73.8%.
With `CC1(C)CC2=C3C=C[C@@H]4[C@@]5(C)CC[C@H](O)C(C)(C)[C@@H]5CC[C@@]4(C)[C@]3(C)CC[C@@]2(C(=O)O)CC1=O`, the growth is 50.5% in assay [1]; 4.49% (active) in assay [2]; 62.6% in assay [3]; 99.5% in assay [4]; 38% in assay [5]; 75.9% in [6]. Further, the growth in assay [7] is 35.3%; in assay [8] it was 22.2%; in assay [9], 73%; in assay [10], 61.2%; in assay [11], 42.2%; in assay [12] it was 36.7%. Further, the growth is 39.4% in [13]; 43.8% in [14]; 31.9% in assay [15]; 12.8% in [16]; 70.3% in assay [17]; 42.6% in [18].
